From PubChem BioAssay (EPA / NIEHS)
Results filed as inconclusive are left out. Active and inactive are the calls of the source. The calls were made as follows: active = hit-call score of the fitted dose curve at least 0.9, where 1 is the maximum; inconclusive = response in the unintended direction; inactive = score below 0.9.

System: frog Estrogen Receptor (ESR1), gene 398734
Assay: ATG_frER1_XSP1: Attagene TRANS-FACTORIAL Multi-Species (XSP1) HepG2 Assay for frog Estrogen Receptor (ESR1) (AID 2283777)
Method in brief: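 Human hepatoma HepG2 cells carried transiently transfected multiplexed Gal4-driven reporters and were exposed to test chemicals for 24 hours. Transcripts were quantified by fluorescent RT-PCR with capillary electrophoresis, referenced to DMSO.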
In the case of `COP(=S)(OC)Oc1ccc([N+](=O)[O-])c(C)c1`, the AC50 is reported as 48.9 µM (active).
With `CC1(C)C(C=C(Cl)Cl)C1C(=O)OC(C#N)c1cccc(Oc2ccccc2)c1` (configuration not stated) the AC50 was 2.24 µM (active).
With `Cc1c(COC(=O)[C@@H]2[C@H](/C=C(\Cl)C(F)(F)F)C2(C)C)cccc1-c1ccccc1` the AC50 was 36.3 µM (active).
For `CC1(C)CCC(=Cc2ccc(Cl)cc2)C1(O)Cn1cncn1` (configuration not stated), the outcome was “inactive”.
With `CCN(CC)C(=O)C(C)Oc1cccc2ccccc12` (configuration not stated) the AC50 was 24.8 µM (active).

System: zebrafish Estrogen Receptor (ESR2A), gene 317734
Assay: ATG_zfER2a_XSP1: Attagene TRANS-FACTORIAL Multi-Species (XSP1) HepG2 Assay for zebrafish Estrogen Receptor (ESR2A) (AID 2283778)
Method in brief: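 Cells were transfected, dosed for 24 h, then total RNA was isolated. After oligo(dT) reverse transcription, reporter sequences were amplified, FAM-labelled by primer extension, digested with HpaI and sized by capillary electrophoresis; DMSO served as baseline.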
With `COP(=S)(OC)Oc1ccc([N+](=O)[O-])c(C)c1` the outcome was “inactive”.
With `CC1(C)C(C=C(Cl)Cl)C1C(=O)OC(C#N)c1cccc(Oc2ccccc2)c1` (configuration not stated) the outcome was “inactive”.
For `Cc1c(COC(=O)[C@@H]2[C@H](/C=C(\Cl)C(F)(F)F)C2(C)C)cccc1-c1ccccc1`, the outcome was “inactive”.
In the case of `CC1(C)CCC(=Cc2ccc(Cl)cc2)C1(O)Cn1cncn1` (configuration not stated), the outcome is reported as “inactive”.
In the case of `CCN(CC)C(=O)C(C)Oc1cccc2ccccc12` (configuration not stated), the AC50 is reported as 25.8 µM (active).

Biological target: chicken Estrogen Receptor (ESR1), ESR1 (gene 396099) (UniProt P06212)
Sequence (P06212 whole entry, looked up): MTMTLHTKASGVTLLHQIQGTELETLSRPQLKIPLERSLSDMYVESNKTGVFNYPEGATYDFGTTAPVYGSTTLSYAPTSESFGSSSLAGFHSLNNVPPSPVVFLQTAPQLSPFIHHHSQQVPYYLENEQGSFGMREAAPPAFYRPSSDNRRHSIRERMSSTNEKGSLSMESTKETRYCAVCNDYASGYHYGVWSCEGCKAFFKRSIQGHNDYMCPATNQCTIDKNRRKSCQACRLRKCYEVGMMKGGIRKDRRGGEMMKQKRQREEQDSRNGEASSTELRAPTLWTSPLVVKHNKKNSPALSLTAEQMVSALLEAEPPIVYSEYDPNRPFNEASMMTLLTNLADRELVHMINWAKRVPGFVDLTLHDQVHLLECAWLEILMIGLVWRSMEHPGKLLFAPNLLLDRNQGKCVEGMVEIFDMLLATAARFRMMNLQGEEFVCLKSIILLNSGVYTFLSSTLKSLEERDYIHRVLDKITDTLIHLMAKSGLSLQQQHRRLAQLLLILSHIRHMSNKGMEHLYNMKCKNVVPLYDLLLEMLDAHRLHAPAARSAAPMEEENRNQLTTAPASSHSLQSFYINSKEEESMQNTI
Assay: ATG_chERa_XSP1: Attagene TRANS-FACTORIAL Multi-Species (XSP1) HepG2 Assay for chicken Estrogen Receptor (ESR1) (AID 2283779)
Protocol: (§1) ATG_XSP1_multi-species_TRANS is a cell-based, multiplexed assay created by modifying the existing Attagene TRANS-FACTORIAL system to include a panel of nuclear receptors from some or all the following species: human (Homo sapiens), mouse (Mus musculus), frog (Xenopus laevis), zebrafish (Danio rerio), chicken (Gallus gallus), and turtle (Chrysemys picta). The ECOTOX-FACTORIAL format uses HepG2, a human liver cell line, with measurements taken at 24 hours after chemical dosing in a 24-well plate. Xsp1 included 3 nM 6-alpha-fluorotestosterone to partially stimulate the androgen receptor.ATG_chERa_XSP1 is one of 29 assay components measured or calculated from the ATG_XSP1_multi-species_TRANS assay. It is designed to make measurements of mRNA induction, a form of inducible reporter, as detected with fluorescence intensity signals by Reverse transcription polymerase chain reaction (RT-PCR) and Capillary electrophoresis technology.The assay endpoint ATG_chERa_XSP1 was analyzed in the positive analysis fitting direction relative to DMSO as the negative control and baseline of activity. Using a type of inducible reporter, measures of mRNA for gain-of-signal activity can be used to understand the reporter gene at the transcription factor-level as they relate to the gene ER. Furthermore, this assay endpoint can be referred to as a primary readout, because this assay has produced multiple assay endpoints where this one serves a reporter gene function. To generalize the intended target to other relatable targets, this assay endpoint is annotated to the nuclear receptor intended target family, where the subfamily is steroidal.
(§2) Human liver HepG2 cells are transiently transfected with multiple reporter transcription units (MRTUs) in 6-well plates using FuGene 6 reagent (Roche; 3 ml FuGene/1 mg DNA). The MRTU constructs are regulated by a cis-regulating element (promoter). […] A major difference between the CIS and TRANS system is that in CIS activities of endogenous TFs are measured, whereas the TRANS assay evaluates changes in activities of exogenous, chimeric NR-Gal4 proteins. […] At the end of 24 hour incubation, total RNA was isolated using TriZol reagent (Invitrogen). The isolated RNA is then reverse-transcribed using oligo(dT) primer and Mo-MLV reverse transcriptase (Invitrogen) with DNAse I (Ambion) treatment for 30 min. The one-tenth of the produced cDNA was amplified by PCR using Taq DNA polymerase (Invitrogen) and two reporter sequence-specific primers. The PCR products were fluorescently labeled by primer extension with 6-arboxyfluorescein (6-FAM) 5'-labeled reporter sequence-specific primer (2 min at 95 C, 20 s at 68 C and 10 min at 72 C) and these products were digested with 5U of HpaI (New England Biolabs) for 2h at 37 C. The fragments were purified using Qiaquick PCR columns (Qiagen), analyzed on an ABI 3130xL genetic analyzer (Applied Biosystems) with peak positions identified by using a set of X-rhodamine (ROX)-labeled MapMarker1000 molecular weight standards (BioVentures). The raw capillary electrophoresis data was processed using Attagraph software (Attagene).
With `COP(=S)(OC)Oc1ccc([N+](=O)[O-])c(C)c1` the AC50 was 43.2 µM (active).
In the case of `CC1(C)C(C=C(Cl)Cl)C1C(=O)OC(C#N)c1cccc(Oc2ccccc2)c1` (configuration not stated), the outcome is reported as “inactive”.
For `Cc1c(COC(=O)[C@@H]2[C@H](/C=C(\Cl)C(F)(F)F)C2(C)C)cccc1-c1ccccc1`, the outcome was “inactive”.
In the case of `CC1(C)CCC(=Cc2ccc(Cl)cc2)C1(O)Cn1cncn1` (configuration not stated), the AC50 is reported as 3.53 µM (active).
For `CCN(CC)C(=O)C(C)Oc1cccc2ccccc12` (configuration not stated), the outcome was “inactive”.

Biological target: Estrogen receptor (Homo sapiens) (UniProt P03372)
Sequence (P03372 whole entry, looked up): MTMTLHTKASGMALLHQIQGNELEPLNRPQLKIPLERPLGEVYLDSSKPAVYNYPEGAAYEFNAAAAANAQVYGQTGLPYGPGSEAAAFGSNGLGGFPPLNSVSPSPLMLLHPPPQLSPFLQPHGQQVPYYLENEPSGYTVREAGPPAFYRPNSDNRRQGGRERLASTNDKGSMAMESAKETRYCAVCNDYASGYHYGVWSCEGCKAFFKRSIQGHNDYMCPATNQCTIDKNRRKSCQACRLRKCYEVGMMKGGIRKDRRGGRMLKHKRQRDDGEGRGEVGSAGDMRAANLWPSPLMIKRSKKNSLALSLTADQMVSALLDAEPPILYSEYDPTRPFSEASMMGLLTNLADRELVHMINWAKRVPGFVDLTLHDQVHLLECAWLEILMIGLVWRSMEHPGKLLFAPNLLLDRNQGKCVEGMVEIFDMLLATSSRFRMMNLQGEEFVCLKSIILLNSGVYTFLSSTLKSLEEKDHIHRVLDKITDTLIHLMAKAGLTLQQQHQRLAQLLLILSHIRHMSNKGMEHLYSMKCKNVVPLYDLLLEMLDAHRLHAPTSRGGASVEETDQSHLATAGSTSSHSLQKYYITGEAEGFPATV
Assay: ATG_hERa_XSP1: Attagene TRANS-FACTORIAL Multi-Species (XSP1) HepG2 Assay for human Estrogen Receptor (ESR1) (AID 2283780)
Protocol: as §1, with “receptor.ATG_hERa_XSP1” for “receptor.ATG_chERa_XSP1”, “ATG_hERa_XSP1” for “ATG_chERa_XSP1”
as §2
For `COP(=S)(OC)Oc1ccc([N+](=O)[O-])c(C)c1`, the AC50 was 36.7 µM (active).
In the case of `CC1(C)C(C=C(Cl)Cl)C1C(=O)OC(C#N)c1cccc(Oc2ccccc2)c1` (configuration not stated), the AC50 is reported as 1.45 µM (active).
With `Cc1c(COC(=O)[C@@H]2[C@H](/C=C(\Cl)C(F)(F)F)C2(C)C)cccc1-c1ccccc1` the AC50 was 21.8 µM (active).
For `CC1(C)CCC(=Cc2ccc(Cl)cc2)C1(O)Cn1cncn1` (configuration not stated), the AC50 was 3.95 µM (active).
With `CCN(CC)C(=O)C(C)Oc1cccc2ccccc12` (configuration not stated) the outcome was “inactive”.

System: turtle Estrogen Receptor (ESR1), gene 101933533
Assay: ATG_trERa_XSP1: Attagene TRANS-FACTORIAL Multi-Species (XSP1) HepG2 Assay for turtle Estrogen Receptor (ESR1) (AID 2283781)
Method in brief: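 Activity was taken as gain of reporter transcript over DMSO controls. HepG2 cells carrying GAL4-UAS-driven reporters were exposed for 24 h before RNA was extracted and reporter sequences were measured by fluorescence after capillary separation.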
For `COP(=S)(OC)Oc1ccc([N+](=O)[O-])c(C)c1`, the AC50 was 50.1 µM (active).
With `CC1(C)C(C=C(Cl)Cl)C1C(=O)OC(C#N)c1cccc(Oc2ccccc2)c1` (configuration not stated) the outcome was “inactive”.
For `Cc1c(COC(=O)[C@@H]2[C@H](/C=C(\Cl)C(F)(F)F)C2(C)C)cccc1-c1ccccc1`, the AC50 was 19.8 µM (active).
For `CC1(C)CCC(=Cc2ccc(Cl)cc2)C1(O)Cn1cncn1` (configuration not stated), the AC50 was 5.79 µM (active).
For `CCN(CC)C(=O)C(C)Oc1cccc2ccccc12` (configuration not stated), the AC50 was 5.99 µM (active).

System: not listed separately
Assay: ACEA_ER_AUC_viability: ACEA Biosciences xCELLigence Real-Time Cell Analysis on Estrogen Receptor Agonism for Viability (AID 2283782);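 also: continuous compound exposure with impedance area under curve over 80 h; hit means loss of impedance signal meaning reduced cell growth or viability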
Method in brief: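 T-47D; phenol red-free RPMI1640 + 10% CS-FBS; 8 conc., 1:4 serial, max 100 uM final, ≤0.5% DMSO; n = 2; continuous exposure; impedance monitored to 80 h post-dose; AUC vs DMSO.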
In the case of `CNC(=O)N(C)c1nnc(C(C)(C)C)s1`, the outcome is reported as “inactive”.
For `CC(C)N1C(=O)c2ccccc2NS1(=O)=O`, the outcome was “inactive”.
For `CC(C)N1C(=O)N(c2ccccc2)CSC1=NC(C)(C)C`, the AC50 was 89.6 µM (active).
In the case of `CCCC(=NOCC)C1=C(O)CC(CC(C)SCC)CC1=O` (configuration not stated), the outcome is reported as “inactive”.
With `Nc1c(Cl)c(Cl)nc(C(=O)O)c1Cl` the outcome was “inactive”.
For `Cc1ccc(N=CN(C)C=Nc2ccc(C)cc2C)c(C)c1`, the AC50 was 50 µM (active).
In the case of `COP(=S)(OC)Oc1ccc([N+](=O)[O-])c(C)c1`, the outcome is reported as “inactive”.
For `Nc1cnn(-c2ccccc2)c(=O)c1Cl`, the outcome was “inactive”.
In the case of `COc1cc(Cl)c(OC)cc1Cl`, the outcome is reported as “inactive”.
In the case of `CC(C)=CC1C(C(=O)OCc2coc(Cc3ccccc3)c2)C1(C)C` (configuration not stated), the AC50 is reported as 84 µM (active).
With `Cc1c(COC(=O)[C@@H]2[C@H](/C=C(\Cl)C(F)(F)F)C2(C)C)cccc1-c1ccccc1` the outcome was “inactive”.
For `CCSC(=O)N1CCCCCC1`, the outcome was “inactive”.
In the case of `CC(C)Oc1cccc(NC(=O)c2ccccc2C(F)(F)F)c1`, the outcome is reported as “inactive”.
In the case of `CCN(CC)c1nc(C)cc(OP(=S)(OC)OC)n1`, the outcome is reported as “inactive”.
With `CC1(C)C(C(=O)OC(C#N)c2cccc(Oc3ccccc3)c2)C1(C)C` (configuration not stated) the AC50 was 89.4 µM (active).
In the case of `COC(=O)N(C(=O)N1CO[C@@]2(C(=O)OC)Cc3cc(Cl)ccc3C2=N1)c1ccc(OC(F)(F)F)cc1`, the AC50 is reported as 69.2 µM (active).
For `OC(c1ccc(Cl)cc1)(c1ccc(Cl)cc1)C(Cl)(Cl)Cl`, the AC50 was 26.4 µM (active).
